# Cav3 T inh: inhibitors of human Cav3.2 T-type calcium channel. O95180. Cav3.2-expressing cells, Fluo-4 calcium fluorescence FDSS; active compounds read low. B-score at 10 µM. 4% of 100,000 active;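 active = single-dose well whose peak fluorescence ratio is a statistical outlier from its plate by either plate-standardised score or position-corrected B-score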
# HER2 expr 66K: Her2 kinase expression inhibition | SKBR-3 HER2 protein level, AlphaScreen, 18-24 h; active compounds read low | P04626 | 0.69% of 65,000 active | HER2 level % of control, % at 10 µM;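 active = HER2 level under 5% of the carrier-only control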;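 also: 100% = DMSO carrier and 0% = 500 nM PU-H71 HSP90 inhibitor; lower value means stronger loss of Her2 protein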
# PLAP activator: human PLAP activation; 1.2% of 96,000 active; purified PLAP enzyme, luminescent substrate read-out; active compounds read high; activation fold at 20 µM; in the data active = activation fold above about 2
# M1 ag: activates the M1 muscarinic receptor; 3% of 64,000 active; AID 626; B-score at 10 µM; CHO-M1 cells, Fluo-4 calcium fluorescence, agonist mode; active compounds read high;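 active = fluorescence rise, raw or as B-score row- and column-corrected plate score, outside the 99.7% band of its plate's samples, either direction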
# M1 antagonist: blocks the rat M1 muscarinic receptor response to acetylcholine. B-score at 10 µM. AID 628. CHO-M1 cells, Fluo-4 calcium, ACh EC80 antagonist mode; active compounds read low. 3.4% of 64,000 active;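 active = calcium fluorescence response, raw or row-and-column corrected B-score, differing from the plate sample mean either way at a set confidence level, mostly lower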
# An asterisk follows results filed as active; / = no result shown. Rows were chosen to be rich in hits. Some 7.9% of all compounds tested hit in one or more screens of this group.
SMILES,Cav3 T inh,HER2 expr 66K,PLAP activator,M1 ag,M1 antagonist
Clc1ccccc1CSc1nc2ccncc2[nH]1,/,/,2.7*,/,/
Cc1ccc(C)c(N(CC(=O)NC2CCCC2)C(=O)c2oc(C(C)(C)C)cc2C)c1,-4.75*,/,1.6,/,/
COC(=O)C(NC(C)=O)(Nc1nc(C)cs1)C(F)(F)F (stereo not given),0.839,/,0.9,/,/
CC(COc1ccccc1Cc1ccccc1)N1CCCCC1 (stereo not given),-2.93,/,/,/,/
CCN1CCN(CC(O)COc2ccc(C(C)=O)cc2)CC1 (stereo not given),0.00896,85.9,0.8,-1.38,-0.00222
Cc1c(N)cccc1-c1nc2ccccc2[nH]1,0.137,/,/,/,/
CC1=CC(C)(C)N(C(=O)CN2C(=O)c3ccccc3C2=O)c2ccccc21,-1.43,104.8,1.3,-0.231,0.41
Cc1csc(SCC(=O)NC23CC4CC(CC(C4)C2)C3)n1,-0.341,/,0.8,/,/
CCCOc1cc(C)c(Cl)cc1S(=O)(=O)N(CC)CC,-3.84*,/,/,/,/
O=C(c1ccccc1Nc1ccc(SC(F)F)cc1)N1CCCCC1,-7.05*,/,1.1,/,/
COc1ccc(CNc2ccc3c(c2)nc(C)n3C)cc1,0.789,116.9,1,0.195,-0.321
COC(=O)C(NC(C)=O)(Nc1nc2c(C)cc(C)cc2s1)C(F)(F)F (stereo not given),-4.3*,/,1.1,/,/
COc1ccc(C2=CC3=C(Br)C(=O)C(C)(OC(=O)c4cnc5ccccc5n4)C(=O)C3=CO2)cc1 (stereo not given),0.0191,/,/,/,/
CCOc1cc(CNc2ncnc3nc[nH]c23)ccc1OC,/,87.6,2.2*,0.941,1.21
Cc1nn(C)c(C)c1NS(=O)(=O)c1ccccc1,-0.0726,57.0,0.8,-1.7,1.06
Cc1ccc(C)c(N2CCN(C(=O)CCCn3c(=S)[nH]c4cc5c(cc4c3=O)OCO5)CC2)c1,-8.56*,86.8,1.7,0.735,0.102
CCN(CC)S(=O)(=O)c1cc([N+](=O)[O-])ccc1NNC(=O)Nc1ccccc1OC,-9.06*,/,0.9,/,/
CCCCCn1c(=O)c(C(=O)OCC)c(O)c2ccccc21,/,68.9,1.2,2.13,0.346
Cc1c(Cl)c([N+](=O)[O-])nn1CC(=O)NC12CC3CC(CC(C3)C1)C2,-3.77*,/,0.8,/,/
Cn1c(SCc2ccc(Cl)cc2)nc(C(F)(F)F)cc1=O,0.0346,/,1.1,/,/
CCN(CC)S(=O)(=O)c1cccc(S(=O)(=O)c2cccc(S(=O)(=O)N(CC)CC)c2)c1,-5.28*,156.5,1.6,-0.98,-0.244
COC(=O)Cn1cccc1C(=O)c1ccccc1,0.169,/,1,/,/
Cc1cc(NC(=O)c2nn3cccnc3c2Cl)no1,-1.33,/,1.1,/,/
COc1ccc(-c2nc3c(c(=O)n(C)c(=O)n3C)n2CC2CC(c3ccccc3)=NO2)cc1OC (stereo not given),3.4*,93.7,/,4.73*,-0.00166
COc1ccc(N2C(=O)NC(NC(=O)c3ccncc3)(C(F)(F)F)C2=O)cc1 (stereo not given),-0.6,/,0.8,/,/
SMILES,Cav3 T inh,HER2 expr 66K,PLAP activator,M1 ag,M1 antagonist
COc1cc2c(cc1NC(=O)C(c1ccccc1)c1ccccc1)CCCC2,-6*,/,0.9,/,/
Cc1ccc(-c2ccc(/C=N\NC(=O)C3C(=O)NCC3c3ccccc3)o2)cc1Cl (stereo not given),-2.97,/,2.1*,/,/
Cc1cc(N2CCCCC2)nc2ccc(NC(=O)c3ccc(Br)o3)cc12,-4.92*,/,1.6,/,/
COc1ccc(CCNC(=O)N2CCOCC2)cc1,-1.13,/,/,/,/
O=C(CSc1ncn[nH]1)c1ccco1,-0.078,102.5,/,0.0461,-0.313
COc1ccc(-c2nc(CSCC(=O)NC3CCCc4ccccc43)c(C)o2)cc1 (stereo not given),-8.17*,/,1.5,/,/
CCOC(=O)c1ccc(NC(=O)N2CCN(c3ccccn3)CC2)cc1,0.231,92.7,0.9,0.817,0.00173
Cc1ccc(CNC(=O)c2ccc(CN3CCOCC3)cc2)cc1,1.54,218.2,1.4,-0.052,0.387
CCOc1ccc(NC(=O)NCCCn2c(C)nc3cc(C)c(C)cc32)cc1,-0.699,/,2.2*,/,/
CC1CCN(S(=O)(=O)c2ccc3c(c2)C(=NO)c2cc(S(=O)(=O)N4CCC(C)CC4)ccc2-3)CC1,-3.5,/,1,/,/
Cc1cccc(C(=O)/C=C2/c3ccccc3CC(C)(C)N2C)c1,-4.25*,/,1.5,/,/
O=C(CSc1ncn[nH]1)c1ccccc1,-0.147,99.8,2.2*,-0.653,-0.128
CCc1c(C#N)c(SCc2c(C)noc2C)nc2c1C(=O)CC(C)(C)C2,/,107.0,/,-0.0365,-0.127
CC(=O)N1C2CCCCC2S[C@H]2CCCCC21 (stereo not given in full),0.594,103.6,1.1,0.438,0.118
Fc1ccc(-n2nnnc2-c2cnc(-c3cccs3)nc2C(F)(F)F)cc1,-3.3,/,1,/,/
Cn1c(CSc2nc3ccccc3s2)n[nH]c1=S,1.28,83.7,1.8,-0.173,0.314
O=C1N[C@@H](Cc2cn(S(=O)(=O)c3c(F)c(F)c(F)c(F)c3F)c3ccccc23)C(=O)N[C@H]1Cc1ccccc1,0.394,/,/,/,/
COc1ccc(CNC(=O)CN2C(=O)C(C)N(c3ccc(C)cc3)C2=O)cc1 (stereo not given),/,/,1.3,/,/
CC(Oc1ccccc1)C(=O)N1CCC2(CC1)Oc1ccc(F)cc1C(=O)C21CC(c2ccccc2)=NO1 (stereo not given),-3.98*,/,/,/,/
CCOC(=O)C(C)Sc1ncnc2c1nnn2-c1ccc(F)cc1 (stereo not given),-1.66,83.8,0.9,-0.411,-0.817
O=C(CN(Cc1ccccc1F)C(=O)Cn1nnc(-c2cccs2)n1)NC1CCCCC1,-6.31*,/,1.1,/,/
COc1cc(-c2nnc(Sc3ccc(C(F)(F)F)cc3[N+](=O)[O-])o2)cc(OC)c1OC,0.453,/,0.9,/,/
CCCSc1nc(N2CCOCC2)c2c(c1C#N)CCCC2,-6.56*,60.8,1.1,-0.906,0.083
CCc1cc(C(=O)NNC(=S)NCC2CCCO2)cs1 (stereo not given),0.42,/,2.2*,/,/
COc1ccc(CC(=O)N2N=C(C)CC2(O)c2cccnc2)cc1 (stereo not given),-0.183,/,2.1*,/,/
SMILES,Cav3 T inh,HER2 expr 66K,PLAP activator,M1 ag,M1 antagonist
CC1CCC(C(C)C)C(OC(=O)CSc2nc(N)cc(=O)[nH]2)C1 (stereo not given),-0.743,/,1.1,/,/
Cc1ccc(S(=O)(=O)N(CC(=O)N2CCN(c3ccc(F)cc3)CC2)C2CCCCC2)cc1,-5.77*,/,1.3,/,/
Cc1cccc(NC(=O)c2sc(Cl)nc2-c2ccccc2)c1,-0.528,/,1.1,/,/
CC(C)(C)c1nn(-c2ccccc2)c2[nH]c(=O)c(CNCc3ccco3)cc12,0.228,69.4,2.4*,0.166,0.0438
Cc1cc(C(=O)CN2C(=O)NC3(CCCCC3)C2=O)c(C)n1Cc1ccc2c(c1)OCO2,-2.14,97.0,1.2,-0.157,0.206
CCCn1nnc(NC(=O)c2ccc(-c3cccc(Cl)c3)o2)n1,-5.04*,/,1.1,/,/
COc1ccc(C(=O)Cn2c(NCCO)nc3ccccc32)cc1OC,-0.274,/,/,/,/
COc1ccc(CCNC(=O)N2c3ccccc3Sc3ccccc32)cc1,-5.92*,/,/,/,/

# From PubChem BioAssay
